B1: ENSMUSG00000028439.214|Fam219a|183:189;217:221 (ssRNA)
RNA: GGGAGUUCUACAGUCCGACGAUCGCUUCGAUAUCCGCAUGCUAUCUGGAACCUGGGUUCUGGUCCCAGCCUCGGCAUUCUCCCUGAGCUCCUAAGCAAUUCCCAGGCUUCUCUAGGGCUUCAGUUCUCACAACUGGAAAAUAAAGAGUAGCUGACAUCACCGACAGAGUCUUUUCAUACCAGAAGGAAUUUCUUCACAGGAGUUUCUGCAAAAGACUAUGACAUCACACACACUGUGGUCUCACGAGGUACCUGGAGGUCAUACUGCACGGACAUGGGAAGUACGUGAAGAUUUAUUUCGGGACUCUUGCGGUCGCACUAGUGUGGAAUUCUCGGGUGUCAAGG
B2: ENSMUSG00000004113.200|Cacna1b|94:98 (ssRNA)
RNA: GGGAGUUCUACAGUCCGACGAUCGCUUCGAUAUCCGCAUGCUACCUGAUCUCUGGCUCUGAGCAUCGUGGAUGAGGUACGGCCUCAGGAAGCAUCGGGUGGAUUGGGUGGGAGCUGCUCAGAGCAGCACGGGGGCUACACACUUAGGGACAUUGACAGUGUCCAUCAGCAUGUCAGAGAAGCAGCUGUAGUGCCCGUGUUUCUCCCUGAGUCAUGGGUUCUGAAGAAGCCAGAGCGGCACAAUGCGUGCUUGCAUGAGGCACUUUCAGCCUUUUUAAAUCUGACUCUCAGGGAUGGGAUGCCUCUCUUGCGGUCGCACUAGUGUGGAAUUCUCGGGUGUCAAGG
B3: ENSMUSG00000090935.682|Synj2bp (ssRNA)
RNA: GGGAGUUCUACAGUCCGACGAUCGCUUCGAUAUCCGCAUGCUAACUGUCAGGAGCUCUCUCUCUCUGCUUAGAAUCAUCCAGACAGCGGGCUGGUCAGCCCACAUUAAAUAAGAACAUGUGGGACUAGAAUUCAGUCAACAAUGACAUGUUUCAUCAGGUGGUUAAAAUGUACAGAUUCUGUUGGAAAUGUUCCAUGGUAUUUCAAUAGCCAGAAUGAAGAACUGGGCUAAGUCCAGAGCUCUGCUCUCUGAGCAUCUGCCCCAGAUACAGAGGCAGAGUAUGAAGUGGAACAUUGUUUUAUUCUCUUGCGGUCGCACUAGUGUGGAAUUCUCGGGUGUCAAGG
B4: ENSMUSG00000029028.246|Lrrc47|180:184 (ssRNA)
RNA: GGGAGUUCUACAGUCCGACGAUCGCUUCGAUAUCCGCAUGCUAUCCUCGUGGCAGACCCUGGACAACGCUGGUAGCUGUUCUCCAUGAGACACGGCUGCUCACAGGUCCCUUUGAGUGGCUGUGGCAAGUACUCACCUACUAAGUGUUUAGGGUGGAGCUAUCCUGUGCUCACCCUGUCUCCCCCCAGUUCCUGCUGUUCCCUCCAGCCCAGCCCAGCCCAGCACACAGAUUCAUUGAGAUUUUUGAAACUGUUUUUACAGAUUCAAGCAGAACGCCUCUUUGUUCUAAUAAAAACCCUUGGUCUCUUGCGGUCGCACUAGUGUGGAAUUCUCGGGUGUCAAGG
B5: ENSMUSG00000061578.401|Ksr2 (ssRNA)
RNA: GGGAGUUCUACAGUCCGACGAUCGCUUCGAUAUCCGCAUGCUAUUAAUGUACAGACAUCUGGAUCAAGGGAUUAAAAAAAAAAGAAUCAGUCUCUUCCCGGAGGAAGCAUCCGGGGGAAAUGUAUUCCUUCGCCCUGCAAGGAGCCAAUGGGAAGAGAGGGGACCAUAUAGUUAGAGACAUUCCCUACCCCCCGACCACUGACCCGUCCAGACCCUCGCUUCUUACAAUGCCUCUUCUUCUGCCAGACCAGCCACCUGCCCCACUAACACCAAAUGGCUUCUGUCCCUGCUUCACGUUGCAAACUCUUGCGGUCGCACUAGUGUGGAAUUCUCGGGUGUCAAGG
B6: ENSMUSG00000061578.1371|Ksr2 (ssRNA)
RNA: GGGAGUUCUACAGUCCGACGAUCGCUUCGAUAUCCGCAUGCUACUUACAUCUCUGACCCAGUGAUCUUUCUAGGGGUCUGUCACAUGUCCCAACAGGUGGACAGCUCUCCAAGUCACCAACCUGAGGAAAAUAUCCCUCCUUGUAAAAAGGCUUUCUCUUUGUAAAUGAUUCUGUUGCCUUUUUCUAAACACAAAGUAUAUAUACCUAUAAAUGCUAUAUAUAUUAUAUAUGUGUAUAUACAUAAAGACUACUUCUUGUACAGCCCUCCACGGACCUCAGGCCCACUGUUUUCUCCAUGUCUGCUCUUGCGGUCGCACUAGUGUGGAAUUCUCGGGUGUCAAGG
B7: ENSMUSG00000022095.129|Fam160b2|254:258 (ssRNA)
RNA: GGGAGUUCUACAGUCCGACGAUCGCUUCGAUAUCCGCAUGCUACAGCUGGUUCCUCUCUGGCGCCUUCUGAACCCGUCUCAGCAAGUCCGAAACACCUGGGCAGAGAGGUCAUUGACCAGGGAUGGGGGCCCUUGCCCUCUGAAUCCUGCCCAGUGCCCAGGGGUCCAGGUGGAAUGUGGUCCUGGGGACUAUAGGAACUCAAGGUACAGAUGGGACAGGGCACCCCAACUCCAAACCCCAGAAGCCUAGUGAGGCUAGGCCGAGACACAAGCAGAUAGCUCUGGCAUUGUUCUUCCAUACUCCUCUUGCGGUCGCACUAGUGUGGAAUUCUCGGGUGUCAAGG
B8: ENSMUSG00000042529.446|Kcnj12 (ssRNA)
RNA: GGGAGUUCUACAGUCCGACGAUCGCUUCGAUAUCCGCAUGCUAAGCCCAUCUGGUGCUGUGCACCUGGUCCUUGUCCAGCCGAGGGCCUGGGGGCAGAAGAACACACCAUAGGGAGGCCCUUGUAUGGGUGUCUGCCCUAUGUGAGGUCAUAGAAUGUUAAAUCUAUUUUAAACGGUGAAACUGGAGAAUUUUCAUGUUAUUUUCAAUAAUAGUGGUAUCUAAAGAUGUAGGCAACAAGACUAGACCACAUUAAAUGCAUUUUGAUCUCUUUGAAUGCUACUGUGUUGAGAUGUGCGUCUCACCUCUUGCGGUCGCACUAGUGUGGAAUUCUCGGGUGUCAAGG
B9: ENSMUSG00000022095.98|Fam160b2|79:83 (ssRNA)
RNA: GGGAGUUCUACAGUCCGACGAUCGCUUCGAUAUCCGCAUGCUAGGGGAAGCCCCCUCUUCCUGCUCUACCCUCCUGGAGGCUGUUGCAAAAUUCCCAACUGCCUCCUGGCAGAGGCCCAAACAUACCUCUGCGCCCAGGCGGGGGCAGCUGCUAACAAGAGCCCUGGCGCAGCUGCAGCCAGGGCAGGCGAGAGCCUUGGAGCUGGGUGCCAGGCUCCAGCUCCAGCUCCAGCUGGUUCCUCUCUGGCGCCUUCUGAACCCGUCUCAGCAAGUCCGAAACACCUGGGCAGAGAGGUCAUUGACCUCUUGCGGUCGCACUAGUGUGGAAUUCUCGGGUGUCAAGG
B10: ENSMUSG00000090935.122|Synj2bp|46:51;222:232 (ssRNA)
RNA: GGGAGUUCUACAGUCCGACGAUCGCUUCGAUAUCCGCAUGCUAUUCGUGAGAUACCGAAAGCAGCUUUGAAAUGCUUGCUGUCUUCCACACACACCAAUGAACUCUCUCUCUCACUCACCAUCUCUGACAUCCUCCCAUAUUCUUUCUCCUCCACAUAGCCAAUACAAGAUUUAAAGUGACUGCUUAUCACCCAAAACCCUGCUAUUCAAAAUCUCCUAUUCUAAUGGAAGAGUACAGGGGUUAUUUGAAGAAAAGCUGUGGUGCACACACACACGGGGAAGCCUUGCUUAGAAUGAAUGAGACUCUUGCGGUCGCACUAGUGUGGAAUUCUCGGGUGUCAAGG
B11: ENSMUSG00000058297.93|Spock2 (ssRNA)
RNA: GGGAGUUCUACAGUCCGACGAUCGCUUCGAUAUCCGCAUGCUAAGGGAGGGCAGGCAGCUGAAAGCUGAGCGUCCUCCCCAAAUUGGGCUGAUUUGAUAUGAAAGCCCCACCACGGUCUUGUGGUGAUGAGGCAGGACCUGUACACACAGCAAGGCUUACUAUCCGUCUCCUGACAUCCGAAGAGCUCGUCGCAGGUGUGUCUAAUGGCCCUUGGGCUGCACGUGGUUAAGCAUAGCUGUCUCUGUGGCCCAACACAAAGAGGUAAACUUACUUAAAACACAGGGGUUUUGUUGCUGUUUGUUCUCUUGCGGUCGCACUAGUGUGGAAUUCUCGGGUGUCAAGG
B12: ENSMUSG00000004113.177|Cacna1b|55:59;63:67;78:82;232:236 (ssRNA)
RNA: GGGAGUUCUACAGUCCGACGAUCGCUUCGAUAUCCGCAUGCUAGUAACUUUAAAAAAAAAGUCAACAUGUAGGAAGGUCUCCAUUUUGCAUUGUUUCACACACUUCAUACCAAUGUUCCUCAUACUUUCUACCCUGCCUGGGAUGUCCCCAAUGACCCUGGCUCCUCUGCUCAACCAAGUGCCUGAUCUCUGGCUCUGAGCAUCGUGGAUGAGGUACGGCCUCAGGAAGCAUCGGGUGGAUUGGGUGGGAGCUGCUCAGAGCAGCACGGGGGCUACACACUUAGGGACAUUGACAGUGUCCAUCUCUUGCGGUCGCACUAGUGUGGAAUUCUCGGGUGUCAAGG
B13: ENSMUSG00000042529.443|Kcnj12 (ssRNA)
RNA: GGGAGUUCUACAGUCCGACGAUCGCUUCGAUAUCCGCAUGCUAGAUGAAGCAGCUGCCCUGAGCCCAUCUGGUGCUGUGCACCUGGUCCUUGUCCAGCCGAGGGCCUGGGGGCAGAAGAACACACCAUAGGGAGGCCCUUGUAUGGGUGUCUGCCCUAUGUGAGGUCAUAGAAUGUUAAAUCUAUUUUAAACGGUGAAACUGGAGAAUUUUCAUGUUAUUUUCAAUAAUAGUGGUAUCUAAAGAUGUAGGCAACAAGACUAGACCACAUUAAAUGCAUUUUGAUCUCUUUGAAUGCUACUGUGCUCUUGCGGUCGCACUAGUGUGGAAUUCUCGGGUGUCAAGG

The full ranking holds about 9,900 sequences; the median of “r (bound/input frequency ratio)” is about 0.7, and the highest 2% start at about 6.5. What follows is part of a selection rich in the highest values, with near analogues and random picks from the rest.

The target in the test is TDP-43 (Homo sapiens, UniProt Q13148 1-414). The test can be described thus: RNA Bind-n-Seq with designed 260-mer pool; 25 mM Tris-HCl, 150 mM KCl, 3 mM MgCl2, BSA (printed 500 mg/mL), 20 units/mL SUPERase IN; pH not stated; 500 nM RNA pool, 1 h, 4 C; TDP-43 5, 50, 500 nM; high values mean tight binding. The conditions noted are these: protein: recombinant; tags: SBP (GST cleaved off with PreScission; pGEX-GST-SBP). In short, it runs like this: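 The incubation lasted 1 h at 4 °C and used 500 nM of an in vitro-transcribed 260-nt 3′ UTR oligo pool with recombinant SBP-tagged TDP-43 at 5, 50 or 500 nM immobilized on streptavidin beads. It took place in 25 mM Tris-HCl, 150 mM KCl, 3 mM MgCl2, BSA and SUPERase IN. Bound RNA was washed, eluted with biotin, converted to cDNA, PCR-amplified and sequenced to give R, each oligo's normalized abundance in the bound sample divided by that in input. Two independent protein batches provided the duplicates.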
TDP-43, sequence (Q13148 whole entry): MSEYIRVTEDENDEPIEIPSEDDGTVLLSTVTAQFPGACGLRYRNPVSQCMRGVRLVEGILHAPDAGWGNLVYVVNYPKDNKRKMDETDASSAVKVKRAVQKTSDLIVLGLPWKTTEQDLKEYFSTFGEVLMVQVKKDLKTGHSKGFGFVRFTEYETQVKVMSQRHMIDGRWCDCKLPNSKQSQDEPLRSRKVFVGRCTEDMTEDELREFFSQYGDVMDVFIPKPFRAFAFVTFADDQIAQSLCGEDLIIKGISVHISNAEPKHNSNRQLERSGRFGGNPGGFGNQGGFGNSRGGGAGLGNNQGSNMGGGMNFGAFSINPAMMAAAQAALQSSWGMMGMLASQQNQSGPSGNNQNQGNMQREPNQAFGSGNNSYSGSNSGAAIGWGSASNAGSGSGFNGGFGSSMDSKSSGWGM
For B1, the binding signal was 0.393 R (bound/input frequency ratio). With B2 the figure was 0.929 R (bound/input frequency ratio); with B3, 0.473 R (bound/input frequency ratio).

Turning to B4, the binding signal was 0.573 R (bound/input frequency ratio).

For the molecule B5, the binding signal is 0.446 R (bound/input frequency ratio). With B6 the figure was 0.0492 R (bound/input frequency ratio). The figure for B7 is 0.357 R (bound/input frequency ratio); for B8 it is 1.1 R (bound/input frequency ratio); for B9 it is 0.706 R (bound/input frequency ratio). With B10 the figure was 2.71 R (bound/input frequency ratio); with B11, 0.528 R (bound/input frequency ratio). For the molecule B12, the binding signal is 0.533 R (bound/input frequency ratio). With B13 the figure was 1.32 R (bound/input frequency ratio).

The values are drawn from PMC12864922, “TDP-43 directly inhibits mRNA accumulation in neurites through modulation of mRNA stability”.
